Laboratory results as given in PubChem BioAssay AID694 (Emory University Molecular Libraries Screening Center, 2007).
Hit rate of the full screen: of about 1,300 compounds, about 25 (2%) were called active. How the calls were made is not given here. The list comes from a sample in which actives are over-represented; it also holds similar structures and randomly drawn compounds.

Target: Estrogen receptor (Homo sapiens) (UniProt P03372)
Experiment: ERα coactivator peptide binding inhibitors, primary screen, biochemical, LOPAC library, TR-FRET (AID 694);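 further: receptor was agonist-bound with estradiol present during the assay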
Conditions: TR-FRET ERalpha-coactivator peptide binding, stronger effect = higher value

Chain of Estrogen receptor (Homo sapiens) (P03372 whole entry, looked up): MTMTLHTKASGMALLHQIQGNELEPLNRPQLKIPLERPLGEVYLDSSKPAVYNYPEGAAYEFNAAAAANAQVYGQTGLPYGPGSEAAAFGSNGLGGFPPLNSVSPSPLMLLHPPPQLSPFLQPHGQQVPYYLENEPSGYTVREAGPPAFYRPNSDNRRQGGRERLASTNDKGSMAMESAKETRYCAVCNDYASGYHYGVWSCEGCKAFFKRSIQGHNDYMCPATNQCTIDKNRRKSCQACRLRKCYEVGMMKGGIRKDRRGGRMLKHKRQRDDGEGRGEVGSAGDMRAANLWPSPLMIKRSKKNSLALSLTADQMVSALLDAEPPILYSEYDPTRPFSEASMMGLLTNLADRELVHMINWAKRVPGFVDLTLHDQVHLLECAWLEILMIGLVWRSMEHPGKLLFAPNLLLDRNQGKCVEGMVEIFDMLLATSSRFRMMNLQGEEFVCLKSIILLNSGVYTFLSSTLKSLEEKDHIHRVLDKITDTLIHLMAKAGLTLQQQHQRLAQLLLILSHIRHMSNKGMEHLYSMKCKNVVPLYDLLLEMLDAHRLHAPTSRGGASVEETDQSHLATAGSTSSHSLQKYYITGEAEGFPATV

| SMILES | inhibition (at 45 µM) | inhibition (inhibition, at 15 µM) [%] |
| --- | --- | --- |
| Nc1nc(OCc2ccccc2)c2[nH]cnc2n1 | -3.48% (inactive) | -5.45 |
| CC1=C(C(=O)O)N2C(=O)[C@@H](NC(=O)C(N)c3ccccc3)[C@H]2SC1 (some centres undefined) | -5% (inactive) | -4.71 |
| NC(N)=[N+]1CCc2ccccc2C1 | -8.81% (inactive) | 1.64 |
| N=C(N)SCCc1cccc(CCSC(=N)N)c1 | -4.03% (inactive) | -3.18 |
| CC(C)(C)c1ccc(S(=O)(=O)/C=C/C#N)cc1 | -4.31% (inactive) | -2.91 |
| Cc1cc(C)c(NC(=O)C[C@H](CC(=O)O)c2cccc3ccccc23)c(C(=O)N2CCC3(CCCC3)CC2)c1 | 4.81% (active) | 53 |
| CC(C)C[C@H](NC(=O)[C@H](O)[C@H](N)Cc1ccccc1)C(=O)O | -1.92% (inactive) | -0.07 |
| O=S(=O)(c1cccc2c(Cl)cccc12)N1CCCNCC1 | -6.25% (inactive) | -1.24 |
| C[C@]12CCC(=O)C=C1CC[C@@H]1[C@@H]2[C@@H](O)C[C@@]2(C)[C@H]1CC[C@]2(O)C(=O)COC(=O)CCC(=O)O | 0.81% (inactive) | 1.7 |
| O=C(/C=C/c1ccc(O)cc1)c1ccc(O)cc1O | 10.8% (inactive) | -3.98 |
| NC(=NCc1ccc(Cl)c(Cl)c1)NC(=O)c1nc(Cl)c(N)nc1N | 2.8% (inactive) | -1.44 |
| Cn1c(=O)c2[nH]c(C3CCCC3)nc2n(C)c1=O | 1.28% (inactive) | -1.01 |
| C=Cc1c(C)c2cc3[nH]c(cc4nc(cc5nc(cc1[nH]2)C(C)=C5CCC(=O)O)C(CCC(=O)O)=C4C)c(C)c3C=C | 93.6% [fluorescence artefact?] (active) | 73.7 |
| CC(C)[N+](C)(CCOC(=O)C1c2ccccc2Oc2ccccc21)C(C)C | 7.96% (inactive) | 8.56 |
| NCCC(=O)NCCc1cnc[nH]1 | -9.27% (inactive) | 2.24 |
| N#CC(Cc1ccc(O)c(O)c1)C(=O)N1CCc2ccccc21 (centres undefined) | 4.21% (inactive) | -5.26 |
| C=CC[C@H](N)C(=O)O | -2.53% (inactive) | -5.06 |
| NC(CO)C(=O)NNCc1ccc(O)c(O)c1O (centres undefined) | 90.3% [fluorescence artefact?] (active) | 63.1 |
| Nc1nc(Cl)nc2c1ncn2[C@@H]1O[C@H](COP(=O)(O)OP(=O)(O)OP(=O)(O)O)[C@H](O)C1O (some centres undefined) | -8.59% (inactive) | -0.94 |
| CCCCC#Cc1nc(N)c2ncn([C@@H]3O[C@H](C(=O)NCC)[C@@H](O)[C@H]3O)c2n1 | -0.57% (inactive) | 5.8 |
| O=C(O)C1=CC(=C(c2ccc(O)c(C(=O)O)c2)c2ccc(O)c(C(=O)O)c2)C=CC1=O | 88.6% [fluorescence artefact?] (active) | 76 |

| SMILES | inhibition (at 45 µM) | inhibition (inhibition, at 15 µM) [%] |
| --- | --- | --- |
| O=S(=O)(O)C1CCNCC1 | 1.25% (inactive) | 4.59 |
| Cc1cc2c(cc1Cl)N(C(=O)Nc1ccnc3ccccc13)CC2 | -4.11% (inactive) | 1.97 |
| CN[C@H]1CC[C@@H](c2ccc(Cl)c(Cl)c2)c2ccccc21 | 4.49% (inactive) | 4.91 |
| Nc1ccc(N2C(=O)c3ccccc3C2=O)c(Cl)c1 | -4.66% (inactive) | -3.36 |
| CSc1nc(N)c2ncn([C@@H]3O[C@H](COP(=O)(O)OP(=O)(O)OP(=O)(O)O)[C@H](O)C3O)c2n1 (some centres undefined) | -1.74% (inactive) | -5.35 |
| Cc1nc(N=Nc2ccc(C(=O)O)cc2)c(COP(=O)(O)O)c(C=O)c1O | 6.52% (inactive) | -0.22 |
| CCCCCCCCCCCCCCCC(=O)OC(CC(=O)O)C[N+](C)(C)C (centres undefined) | 12.7% (inactive) | 4.2 |
| OC(CN1CCN(c2cccc(Cl)c2)CC1)C(c1ccccc1)c1ccccc1 (centres undefined) | 3.01% (inactive) | 4.55 |
| Nc1ncnc2c1ncn2[C@@H]1O[C@H](C(=O)NC2CC2)[C@H](O)C1O (some centres undefined) | -7.62% (inactive) | -0.92 |
| Oc1cc(O)c2c(c1)O[C@H](c1ccc(O)c(O)c1)[C@@H](O)C2 | 26.6% (inactive) | 10.3 |
| CC(C)COCC(CN(Cc1ccccc1)c1ccccc1)N1CCCC1 (centres undefined) | -5.09% (inactive) | 4.06 |
| N=c1ccn2c(n1)OC1[C@@H](O)[C@@H](CO)O[C@H]12 (some centres undefined) | -2.34% (inactive) | 1.25 |
| O=[N+]([O-])c1ccc(-c2nc(-c3ccc(F)cc3)c(-c3ccncc3)[nH]2)cc1 | -3.67% (inactive) | -0.79 |
| CN1CCN(c2nc3cc(C(F)(F)F)ccc3n3cccc23)CC1 | -8.98% (inactive) | -4.03 |
| C/C=C1\C(=O)CC2C3CCC4=CC(=O)CC[C@]4(C)C3CC[C@]12C (some centres undefined) | -2.62% (inactive) | -5.45 |
| CCNC(=O)C1OC(n2cnc3c(NCc4ccccc4)ncnc32)C(O)C1O (centres undefined) | -1.65% (inactive) | 1.9 |
| NC(CCCP(=O)(O)O)C(=O)O (centres undefined) | -8.81% (inactive) | -3.89 |
| O=c1[nH]c2cc(C(F)(F)F)ccc2n1-c1cc(C(F)(F)F)ccc1O | 2.02% (inactive) | 1.4 |
| COc1ccccc1N1CCN(CCCNc2cc(=O)n(C)c(=O)n2C)CC1 | 4.48% (inactive) | 2.87 |
| N.N.N.N.N.N.N.N.N.N.N.N.N.N.O.O.[Cl-].[Cl-].[Cl-].[Cl-].[Cl-].[Cl-].[Ru+4].[Ru+5].[Ru+5] | 100% [fluorescence artefact?] (active) | 99.8 |
| C[C@@H](Oc1ccc(Oc2cnc3ccc(Cl)cc3n2)cc1)C(=O)O | -0.82% (inactive) | -2.92 |

| SMILES | inhibition (at 45 µM) | inhibition (inhibition, at 15 µM) [%] |
| --- | --- | --- |
| CC(CCc1ccc(O)cc1)NCCc1ccc(O)c(O)c1 (centres undefined) | -5.5% (inactive) | 1.1 |
| COC(=O)[C@H](NC(=O)c1cc(-c2ccccc2)nc2ccccc12)c1ccccc1 | 1.85% (inactive) | 2.38 |
| COc1ccccc1N1CCN(CCN(C(=O)c2ccc(I)cc2)c2ccccn2)CC1 | 10.1% (inactive) | 2.05 |
| N#C/C(=C\c1ccc(O)c(O)c1)C(=O)c1ccc(O)c(O)c1 | 59.5% [fluorescence artefact?] (active) | 57.3 |
| CC(=O)N1CCN(c2ccc(OC[C@H]3CO[C@](Cn4ccnc4)(c4ccc(Cl)cc4Cl)O3)cc2)CC1 | -0.23% (inactive) | 1.67 |
| OCC1O[C@H](O)C(Cl)C(O)C1O (some centres undefined) | 2.62% (inactive) | 2.64 |
| O=S(=O)(c1cccc2c(I)cccc12)N1CCCNCC1 | 21.6% (inactive) | 3.12 |
| CC(=O)NCCc1ccc(O)c(O)c1 | -22% (inactive) | -4.7 |
| CCCCCCCCCCCCC/C=C/C(O)C(N)CO (centres undefined) | 17.6% (inactive) | -17.3 |
| Cc1cc(NC(=O)Nc2ccc3c(ccn3C)c2)sn1 | 0.07% (inactive) | -2 |
| OC[C@H]1O[C@@H](n2cnc3cncnc32)[C@H](O)[C@@H]1O | -0.26% (inactive) | -1.71 |
| COc1cccc(OC)c1OCCNCC1COc2ccccc2O1 (centres undefined) | 52.7% (inactive) | -0.05 |
| CN1CCc2cc(Cl)c(O)cc2[C@@H](c2ccccc2)C1 | 1.68% (inactive) | 0.35 |
| CC(C)C1C2CCC(C2)C1N (centres undefined) | -15.6% (inactive) | -0.95 |
| S=C(S)OC1CC2CC1C1CCCC21 (centres undefined) | -5.42% (inactive) | 6.45 |
| Cc1cccc(C)c1OCC(N)C(C)C (centres undefined) | -0.93% (inactive) | -1.42 |
| O=C(O)CCC(NC(=O)c1ccccc1C(=O)O)C(=O)O (centres undefined) | -0.22% (inactive) | 0.4 |
| C[C@@H](CN1CCC(Cc2ccccc2)CC1)[C@@H](O)c1ccc(O)cc1 | -2% (inactive) | 1.32 |
| NS(=O)(=O)c1cccc2c1c([N+](=O)[O-])cc1nc(O)c(O)nc12 | -0.73% (inactive) | -5.25 |
| CSc1nc(N)c2ncn([C@@H]3O[C@H](COP(=O)(O)OP(=O)(O)O)[C@H](O)C3O)c2n1 (some centres undefined) | 2.87% (inactive) | -1.28 |
| N#C/C(=C\c1ccc(O)c(O)c1)C(=O)NCCCNC(=O)/C(C#N)=C/c1ccc(O)c(O)c1 | 51.7% (inactive) | 37.2 |

| SMILES | inhibition (at 45 µM) | inhibition (inhibition, at 15 µM) [%] |
| --- | --- | --- |
| NCCNC(=O)c1ccc(Cl)cc1 | -1.66% (inactive) | 0.74 |
| C[C@@H](NC(=O)/C(C#N)=C/c1ccc(O)c(O)c1)c1ccccc1 | 2.49% (inactive) | 3.07 |
| O=C(O)CCCCCC[C@H]1C(=O)NC(=O)N1CC[C@@H](O)C1CCCCC1 | 4.54% (inactive) | 37.6 |
| C[N+](C)(C)CC=O | 0.73% (inactive) | -1.9 |
| OCCN1CCN(CC/C=C2/c3ccccc3Sc3ccc(C(F)(F)F)cc32)CC1 | 3.87% (inactive) | 3.25 |
| N=c1nc(N2CCCCC2)cc(N)n1O | 2.01% (inactive) | -3.53 |
| CC1(C)CCC2=C(O1)c1ccccc1C(=O)C2=O | 0.18% (inactive) | -0.19 |
| CN1C(C)(C)CCCC1(C)C | -1.09% (inactive) | -2.02 |
| N#C/C(=C\c1c[nH]c2ccccc12)C(=O)c1ccc(O)c(O)c1 | 4.91% (inactive) | 10.1 |
| Brc1ccc([C@H]2CN3CCSC3=N2)cc1 | -14.5% (inactive) | -5.52 |
| NC(N)=NCCC[C@H](N)C(=O)O | -2.21% (inactive) | -4 |
| OC[C@H]1O[C@@H](n2cnc3c(NC4CCCC4)ncnc32)C(O)[C@H]1O (some centres undefined) | -0.88% (inactive) | 3.03 |
| N#CC(=C(\N)Sc1ccccc1N)/C(C#N)=C(/N)Sc1ccccc1N | -6.45% (inactive) | -2.12 |
| O=C(O)CNC(=O)C(CS)Cc1ccccc1 (centres undefined) | -3.83% (active) | 50.5 |
| NC(=NCCC[C@H](N)C(=O)O)NO | 3.2% (inactive) | 2.74 |
| CCCCCC(O)CCCC(=O)O (centres undefined) | -5.09% (inactive) | 11.3 |
| CN(C)C(=O)/N=N/C(=O)N(C)C | -2.24% (inactive) | -4.27 |
| COc1ccc(CCNC[C@@H](O)c2ccc(O)cc2)cc1OC | 1.27% (inactive) | 1.3 |
| N[C@@H](CC(=O)O)C(=O)O | -5.55% (inactive) | -8.89 |
